Screening results as filed in PubChem BioAssay.
hcDAF-12 act: activates DAF-12 receptor from parasite H. contortus. HEK293 hcDAF-12 lit1-tk-luc reporter, luminescence; 0% DMSO, 100% Δ7-dafachronic acid. activation, % at 6.8 µM. hit rate 1.4% among 370,000;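 active means activation above the mean of all tested compounds plus 3 SD, cut at about 5.5% in these data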;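 further: 100% = response to 3 µM Δ7-dafachronic acid high control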
hgDAF-12 ag: hgDAF-12 agonism, primary luciferase screen. AID 687014. hit rate 1.8% among 370,000. HEK293 GAL4-hgDAF12 UAS-luciferase reporter, agonist luminescence; normalized to butyrate control. activation, % at 6.8 µM;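 active means activation above a cutoff set at the mean of all screened compounds plus 3 SD, cut at about 10% in these data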;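 further: 0% = DMSO wells and 100% = sodium butyrate wells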
DAX1 inh-1: blocks DAX1 repression of SF-1 activated StAR promoter; AID 652010; HEK293T StAR-luciferase reporter, SF-1/DAX-1 repression relief; hit rate 1.1% among 370,000; inhibition, % at 6.8 µM;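 active means inhibition above the mean over all tested compounds plus 3 SD, cut at about 3.6% in these data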;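 further: 0% = DAX-1 cells with DMSO and 100% = cells lacking DAX-1 with DMSO; higher inhibition means more luminescence from relief of DAX-1 repression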
ssDAF12 agonist: activators of S. stercoralis DAF-12 nuclear receptor | activation, % at 6.8 µM | HEK293 ssDAF-12/GRIP1 lit1-tk-luc reporter, luminescence; % of 3 µM dafachronic acid response | hit rate 1% among 370,000;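 active means activation above the mean over all tested compounds plus 3 SD, cut at about 0.9% in these data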;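 further: 0% = DMSO-only wells and 100% = 3 µM delta7-dafachronic acid wells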
DAX1 inh-2: inhibits human nuclear receptor DAX1; HEK293 Gal4-DAX1 luciferase reporter, luminescence; inhibition, % at 6.75 µM; hit rate 0.99% among 340,000; AID 504766;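 active means inhibition above the mean over all tested compounds plus 3 SD, cut at about 4.2% in these data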;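 further: 0% = DAX1-transfected cells with DMSO and 100% = empty-vector control cells with DMSO; inhibition shows as a rise in luminescence from relieved DAX1 repression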
Target sequence (P51843 207-470 limits assumed): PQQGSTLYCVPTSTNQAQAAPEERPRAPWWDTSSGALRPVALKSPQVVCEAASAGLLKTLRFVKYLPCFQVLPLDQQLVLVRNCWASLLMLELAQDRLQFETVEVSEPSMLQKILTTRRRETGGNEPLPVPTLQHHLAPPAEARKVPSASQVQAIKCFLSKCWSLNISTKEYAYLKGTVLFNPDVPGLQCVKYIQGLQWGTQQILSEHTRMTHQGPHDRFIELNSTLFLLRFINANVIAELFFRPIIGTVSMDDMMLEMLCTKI
The depositor's hits bear a star; . = no result given. This is a sample that favours compounds with a hit; in the whole collection about 4.1% have one here.

SMILES | hcDAF-12 act | hgDAF-12 ag | DAX1 inh-1 | ssDAF12 agonist | DAX1 inh-2
CC(C)c1ccc(NC(=S)NNC(=O)c2cccs2)cc1 | 1 | 11* | 2 | -1 | 4
Cc1ccccc1NC(=O)OCCCN1C(=O)CCC12CCC(C)CC2 (stereo not drawn) | -2 | -1 | 2 | -1 | .
COc1ccc(-n2c(=S)[nH]c(=O)c3cccnc32)cc1 | 0 | 0 | 0 | -1 | 7.2*
COc1ccc(CCNC(=O)Nc2ccc3c(c2)[C@]2(CC(=O)N(CC(C)C)C2c2ccccc2)C(=O)N3C)cc1OC (stereo partly drawn) | -3 | -2 | 0 | -1 | .
O=C(CCn1nnc(-c2cccs2)n1)N1CCOCC1 | 1 | 0 | 2 | -1 | .
CCCCn1cnc2sc(-c3ccccc3)cc2c1=O | 2 | 10* | 2 | 0 | 3
N#C/C(=C(/O)COc1ccccc1)c1nc2ccccc2s1 | 1 | -1 | 0 | -1 | 4
O=C(N[C@H](Cc1ccccc1)C(=O)N1CCN(c2ccc(Cl)cn2)CC1)[C@H]1O[C@@H](n2ccc(=O)[nH]c2=O)[C@H](O)[C@@H]1O | 0 | 1 | 0 | -1 | .
CCC(C)CNC(=O)CSc1nnc(-c2cccnc2)n1C1CCCCC1 (stereo not drawn) | 1 | 10 | 1 | 0 | .
CCOc1ccc2oc(C(=O)Nc3ccc4c(c3)OCO4)c(C)c2c1 | 3 | 11* | 1 | 0 | 0
COC(=O)c1ccc2nc(-c3cccc(Cl)c3)c(Cc3cccc(Cl)c3)n2c1 | 2 | 3 | 3 | 0.9* | .
c1ccc2c(c1)Oc1cccc3cccc-2c13 | -1 | 1 | 0 | -1 | 4.3*
COCCNC(=O)CN1C(=O)/C(=C/c2ccccc2)Oc2ccc(C(C)(C)C)cc21 | -1 | 0 | 0 | -1 | 0
CCSc1nnc(NC(=O)c2cccc(OCc3c(C)noc3C)c2)s1 | -2 | 2 | 0 | -2 | -2
FC(F)(F)c1nnc2ccc(NCc3ccccc3)nn12 | -1 | -1 | 0 | -1 | -1
COc1ccccc1C1C(C(N)=O)=C(C)Nc2ncnn21 (stereo not drawn) | 0 | 1 | 0 | -1 | 6.7*
C=CCOC(=O)c1sc(NC(=O)c2ccco2)nc1C | 5 | 11* | 3 | 0 | 2
O=c1[nH]c2ccccc2c(O)c1-c1cc2ccccc2oc1=O | -2 | 1 | 0 | 0 | .
Cc1nn(-c2nc(-c3ccco3)cc(C(F)(F)F)n2)c(C)c1Br | -2 | 0 | 0 | -1 | 4.7*
COC(=O)C1=C(NC(=O)c2ccc(Br)cc2)CCS1 | 3 | 5 | 0 | 1 | 0
O=C(NC1CC1)C1=C[C@@H](c2c[nH]c3ccccc23)C[C@@H](OCc2ccc(CO)cc2)O1 | 2 | 11* | 0 | -1 | 1
Cc1cccn2c(=O)c3cc(C(=O)NCCCOC(C)C)sc3nc12 | 1 | -1 | 0 | -1 | 2
CCc1ccc(NC(=O)c2cc(CC(C)C)on2)cc1 | 2 | 8 | 1 | 0 | 5.1*
O=C(c1cccc(S(=O)(=O)N2CCCCC2)c1)N1CCc2ccccc21 | 5.9* | -2 | 0 | -1 | 0
Cc1ccc(NC(=O)CCCCCN2C(=O)[C@@H]3Cc4ccccc4CN3C2=O)c(C)c1 | 0 | 3 | 0 | -1 | 0
Nn1c(SCc2c(F)cccc2F)nnc1-c1ccccn1 | 4 | 6 | 2 | -1 | 24*
Cc1cc(OCC(=O)OCC(=O)NC2CCS(=O)(=O)C2)ccc1Cl (stereo not drawn) | 5.9* | 2 | 1 | -1 | 3
Cc1cc(NS(=O)(=O)c2ccc(NC(=O)c3oc4ccccc4c3C)cc2)no1 | 4 | 1 | 1 | 0.9* | 3
CC(=O)N1N=C(c2ccc(Br)cc2)OC12CCCC2 | -1 | 0 | 1 | -2 | 4.4*
